# Measured values reported in the supplement of paper PMC4466140.
# Target: ScBbc1
# Assay: SPOT peptide array binding signal intensity (averaged, normalized) (arbitrary units (background-subtracted, floor 0; scale differs between SH3 domains)); higher = stronger binding of the SH3 domain to the peptide
# Method: (§1)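 GST-tagged SH3 domains from S. cerevisiae (Sc), A. gossypii (Ag), C. albicans (Ca) and S. pombe (Sp) were incubated at 10 ug/ml overnight at 4 C on cellulose SPOT membranes carrying 292 synthetic 15-mer peptides mined from the S. cerevisiae proteome (cysteines replaced by serines). Binding was detected with anti-GST antibody, HRP secondary and chemiluminescence, quantified with Genespotter, and reported as normalized spot intensities averaged over biological replicates.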
row,Binder,SPOT peptide array binding signal intensity
1,NHSRSLFSLPGNQQS,0.75

# Target: ScBem1-D1
# Assay: as above
# Method: as §1
row,Binder,SPOT peptide array binding signal intensity
1,NHSRSLFSLPGNQQS,6.5

# Target: ScBzz1-D1
# Assay: as above
# Method: as §1
row,Binder,SPOT peptide array binding signal intensity
1,NHSRSLFSLPGNQQS,10

# Target: ScBzz1-D2
# Assay: as above
# Method: as §1
row,Binder,SPOT peptide array binding signal intensity
1,NHSRSLFSLPGNQQS,10.5

# Target: ScCyk3
# Assay: as above
# Method: as §1
row,Binder,SPOT peptide array binding signal intensity
1,NHSRSLFSLPGNQQS,29.5

# Target: ScFus1
# Assay: as above
# Method: as §1
row,Binder,SPOT peptide array binding signal intensity
1,NHSRSLFSLPGNQQS,595

# Target: ScHof1
# Assay: as above
# Method: as §1
row,Binder,SPOT peptide array binding signal intensity
1,NHSRSLFSLPGNQQS,3.5

# Target: ScHse1
# Assay: as above
# Method: as §1
row,Binder,SPOT peptide array binding signal intensity
1,NHSRSLFSLPGNQQS,2940

# Target: ScLsb1
# Assay: as above
# Method: as §1
row,Binder,SPOT peptide array binding signal intensity
1,NHSRSLFSLPGNQQS,2.75

# Target: ScLsb2
# Assay: as above
# Method: as §1
row,Binder,SPOT peptide array binding signal intensity
1,NHSRSLFSLPGNQQS,7

# Target: ScLsb3
# Assay: as above
# Method: as §1
row,Binder,SPOT peptide array binding signal intensity
1,NHSRSLFSLPGNQQS,4

# Target: ScLsb4
# Assay: as above
# Method: as §1
row,Binder,SPOT peptide array binding signal intensity
1,NHSRSLFSLPGNQQS,≤ 0

# Target: ScMyo3
# Assay: as above
# Method: as §1
row,Binder,SPOT peptide array binding signal intensity
1,NHSRSLFSLPGNQQS,29.5

# Target: ScMyo5
# Assay: as above
# Method: as §1
row,Binder,SPOT peptide array binding signal intensity
1,NHSRSLFSLPGNQQS,67.2

# Target: ScNbp2
# Assay: as above
# Method: as §1
row,Binder,SPOT peptide array binding signal intensity
1,NHSRSLFSLPGNQQS,104

# Target: ScPex13
# Assay: as above
# Method: as §1
row,Binder,SPOT peptide array binding signal intensity
1,NHSRSLFSLPGNQQS,≤ 0

# Target: ScRvs167
# Assay: as above
# Method: as §1
row,Binder,SPOT peptide array binding signal intensity
1,NHSRSLFSLPGNQQS,17

# Target: ScSho1
# Assay: as above
# Method: as §1
row,Binder,SPOT peptide array binding signal intensity
1,NHSRSLFSLPGNQQS,1120

# Target: ScSla1-D1-D2
# Assay: as above
# Method: as §1
row,Binder,SPOT peptide array binding signal intensity
1,NHSRSLFSLPGNQQS,90.5

# Target: ScSla1-D3
# Assay: as above
# Method: as §1
row,Binder,SPOT peptide array binding signal intensity
1,NHSRSLFSLPGNQQS,2.25

# Target: SpAbp1-D1
# Assay: as above
# Method: as §1
row,Binder,SPOT peptide array binding signal intensity
1,NHSRSLFSLPGNQQS,196

# Target: SpBbc1
# Assay: as above
# Method: as §1
row,Binder,SPOT peptide array binding signal intensity
1,NHSRSLFSLPGNQQS,5.5

# Target: SpBzz1-D1
# Assay: as above
# Method: as §1
row,Binder,SPOT peptide array binding signal intensity
1,NHSRSLFSLPGNQQS,28

# Target: SpBzz1-D2
# Assay: as above
# Method: as §1
row,Binder,SPOT peptide array binding signal intensity
1,NHSRSLFSLPGNQQS,2.5

# Target: SpCyk3
# Assay: as above
# Method: as §1
row,Binder,SPOT peptide array binding signal intensity
1,NHSRSLFSLPGNQQS,≤ 0

# Target: SpHof1
# Assay: as above
# Method: as §1
row,Binder,SPOT peptide array binding signal intensity
1,NHSRSLFSLPGNQQS,176

# Target: SpHof1-2
# Assay: as above
# Method: as §1
row,Binder,SPOT peptide array binding signal intensity
1,NHSRSLFSLPGNQQS,10.8

# Target: SpHof1-3
# Assay: as above
# Method: as §1
row,Binder,SPOT peptide array binding signal intensity
1,NHSRSLFSLPGNQQS,992

# Target: SpHse1
# Assay: as above
# Method: as §1
row,Binder,SPOT peptide array binding signal intensity
1,NHSRSLFSLPGNQQS,1960

# Target: SpLsb1
# Assay: as above
# Method: as §1
row,Binder,SPOT peptide array binding signal intensity
1,NHSRSLFSLPGNQQS,27.5

# Target: SpLsb4
# Assay: as above
# Method: as §1
row,Binder,SPOT peptide array binding signal intensity
1,NHSRSLFSLPGNQQS,20

# Target: SpMyo1
# Assay: as above
# Method: as §1
row,Binder,SPOT peptide array binding signal intensity
1,NHSRSLFSLPGNQQS,72.5

# Target: SpNbp2
# Assay: as above
# Method: as §1
row,Binder,SPOT peptide array binding signal intensity
1,NHSRSLFSLPGNQQS,125

# Target: SpPex13
# Assay: as above
# Method: as §1
row,Binder,SPOT peptide array binding signal intensity
1,NHSRSLFSLPGNQQS,7

# Target: SpRvs167
# Assay: as above
# Method: as §1
row,Binder,SPOT peptide array binding signal intensity
1,NHSRSLFSLPGNQQS,75

# Target: SpSla1-D1-D2
# Assay: as above
# Method: as §1
row,Binder,SPOT peptide array binding signal intensity
1,NHSRSLFSLPGNQQS,3

# Target: SpSla1-D3
# Assay: as above
# Method: as §1
row,Binder,SPOT peptide array binding signal intensity
1,NHSRSLFSLPGNQQS,13.5
